High-throughput results as filed in PubChem.
A selection: hits, their analogues and other compounds. The true share with any hit is near 3%.
KAT2A inh – inhibitors of human GCN5L2 histone acetyltransferase; Potency, µM (series often up to 58.9 µM), for inactives: at the highest dose activity change, negative = inhibition, hits mostly inhibitors; Q92830; hit rate 0.21% among 390,000; GCN5L2 HAT assay, ThioGlo1 CoA-SH fluorescence
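Free CoA generated was detected with ThioGlo1 (50uM) fluorescence at Ex340nm/Em540nm, read immediately and after 20 min at room temperature. Enzyme, 20 nM in HEPES pH 7.5 buffer, saw compounds 15 min before adding 75uM H3(1-25) peptide and 70uM acetyl-CoA.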
PLK1 PBD block – inhibitors of human PLK1 polo-box domain binding. hit rate 2.8% among 360,000. Plk1 PBD binding of FITC phosphopeptide, fluorescence polarization. P53350. Potency, µM, for the others: max response, negative = inhibition, actives largely listed as inhibitors. AID 720504; further: series mostly up to about 57 µM; nearly all actives have a fitted effect of over 65% in size
Target sequence (P53350 whole entry, looked up, the tested form may be a part): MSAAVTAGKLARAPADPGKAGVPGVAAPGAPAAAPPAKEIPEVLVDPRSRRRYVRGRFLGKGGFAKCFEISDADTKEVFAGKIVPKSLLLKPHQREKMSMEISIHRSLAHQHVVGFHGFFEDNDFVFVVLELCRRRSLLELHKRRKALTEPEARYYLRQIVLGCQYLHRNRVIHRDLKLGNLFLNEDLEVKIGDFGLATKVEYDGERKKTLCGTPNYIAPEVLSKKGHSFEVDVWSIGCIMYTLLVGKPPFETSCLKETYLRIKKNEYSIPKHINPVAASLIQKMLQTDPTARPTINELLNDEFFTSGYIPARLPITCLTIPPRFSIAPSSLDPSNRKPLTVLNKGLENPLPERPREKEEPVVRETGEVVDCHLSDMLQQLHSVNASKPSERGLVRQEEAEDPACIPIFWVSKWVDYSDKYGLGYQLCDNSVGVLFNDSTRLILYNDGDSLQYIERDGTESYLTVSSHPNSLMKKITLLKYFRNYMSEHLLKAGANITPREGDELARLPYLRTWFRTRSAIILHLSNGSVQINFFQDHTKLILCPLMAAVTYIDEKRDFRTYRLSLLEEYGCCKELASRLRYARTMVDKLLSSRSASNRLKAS
12-LOX inh – ALOX12 (human) lipoxygenase inhibition | P18054 | Potency, µM (top dose mostly 108 µM), inactives show at the top dose activity change, negative = inhibition, hits mostly inhibitors | hit rate 1.1% among 580,000 | purified 12hLO, xylenol orange hydroperoxide absorbance
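Purified human 12hLO (150 nM final) in 25 mM Hepes, 0.01% Triton X-100, pH 7.0 was preincubated 15 min at room temperature with compound. Then 40 uM arachidonic acid was added, 30 min. Hydroperoxide was read by Fe-XO absorbance ratio 573/405 nm.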
VDR inh – vitamin D3 receptor (human) inhibition; hit rate 0.93% among 400,000; VDR-SRC2-3 peptide fluorescence polarization, 2 h; AID 504847; P11473; Potency, µM, without a hit: max response, negative = inhibition, most hits filed as inhibitors
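Fluorescence polarization assay of small-molecule disruption of VDR binding to coregulator peptide SRC2-3. Compounds and controls pin-transferred, then read after 2 h incubation at ambient room temperature.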
An asterisk follows results filed as active; i = inactive; ? = inconclusive; / = no result shown; ! = repeats disagree; [ ] = remark or other dose. The call rests on the fitted dose curve; in most records, active means well fitted curve in the direction sought with a large enough effect; inconclusive means small, poorly fitted or top-dose-only effect, or another doubt; inactive means no such curve, though single readings can be large; an effect the other way counts as inactive or inconclusive. On the % scale 0 is the no-effect control and ±100 the full control effect; potency means the concentration at half of the fitted maximal effect.

SMILES	KAT2A inh	PLK1 PBD block	12-LOX inh	VDR inh
Fc1ccc(-c2cnc(COc3ccc(Cl)cc3)o2)cc1	/	/	14µM*	/
COc1cc(Br)c2cc(C(=O)O)[nH]c2c1OC	/	/	-11%	/
CC(C)CN(C(=O)COC(=O)CSc1ccc([N+](=O)[O-])cc1)C1CCS(=O)(=O)C1 (stereo not given)	-6%	19µM*	?	?
COc1ccc(N(C(=O)CNC(C)=O)C2(C(=O)Nc3c(C)cccc3C)CCCCC2)cc1	/	/	3%	/
CC1(C)CC(CC(=O)N2CCCC2)(c2ccc(Cl)cc2)CCO1 (stereo not given)	/	/	-1%	/
COc1ccc(CCNS(=O)(=O)c2cccc(C(=O)O)c2)cc1OC	-7%	3.4µM*	?	-23%
CC(C)(C)c1ccccc1	/	/	-4%[176 µM]	/
Cc1cccc(NC(=O)c2cc(-c3ccc(C)s3)nc3ccccc23)n1	-27%	-3%	?	-18%
N#CC(=C=[N-])c1nc2ccccc2nc1-[n+]1ccccc1	-2%	27µM*!	?	?
CCN(CC)c1ccc(/C=N/NC(=S)NCc2ccccc2)cc1	3%	-15%	?	-4%
CCOc1ccc(NC(=O)c2ccc3c(c2)N(CC)C2CCCCN2C3=O)cc1 (stereo not given)	/	/	41%	/
O=C(O)C(Cc1ccccc1)N1C(=O)CCC1=O (stereo not given)	-2%	-13%	-8%	-9%
CC(=O)N1c2ccc(S(=O)(=O)N3CCCCC3)cc2CC1C(=O)NCc1ccc(N(C)C)cc1 (stereo not given)	-22%	21µM*	-15%	-23%
CS(=O)(=O)c1ccc(NC(=O)CN(Cc2cccs2)CC2CCCO2)cc1 (stereo not given)	/	/	37%	/
C=CCn1c(SCC(=O)Nc2ccc3c(c2)CCC3)nc2ccccc2c1=O	-4%	-10%	?	-2%
COc1cccc2cc(C(=O)Nc3ccccc3OC(F)F)c(=O)oc12	/	/	-19%	/
COc1ccc(C(=O)O)cc1N1C(=O)Nc2ccccc2N1O	-3%	0%	45µM*	-21%
CC(CCc1ccccc1)NS(=O)(=O)c1ccc(Cl)c(C(=O)O)c1 (stereo not given)	-1%	24µM*	?	?
CCOC(=O)/C(C#N)=N/Nc1ccc(S(=O)(=O)N2CCc3ccccc32)cc1	-11%	-2%	?	-15%
CC(=O)c1ccc(N2CCN(C(=O)Cn3cnc(S(=O)(=O)N4CCCCC4)c3)CC2)cc1	?	27µM*	9%	-19%
CCC(=O)N1N=C(c2cccs2)CC1c1ccc(C)cc1 (stereo not given)	-5%	27µM*	4%	-4%
O=c1c2c(CO)c(-c3ccc(F)cc3)nn2ccn1Cc1cc(F)ccc1F	/	/	46%	/
CC(C)CC(=O)Nc1nn2c(C(C)C)nnc2s1	/	/	-26%	/
Clc1cc2c(nn1)Nc1ccccc1S2	-2%	-15%	?	-6%
CCOc1ccc(NC(=O)c2nc(S(=O)(=O)Cc3ccccc3F)ncc2Cl)cc1	-6%	/	?	?
SMILES	KAT2A inh	PLK1 PBD block	12-LOX inh	VDR inh
CCc1nn2c(=O)cc(CSc3n[nH]c(-c4cccc(C)c4)n3)nc2s1	/	/	-25%	/
Cc1c(C)c2ccc(OC(C)C(=O)NCCc3ccc(S(N)(=O)=O)cc3)cc2oc1=O (stereo not given)	/	/	-1%	/
O=C(CCN1CCCC1)c1cccs1	3%	11µM*	0%	?
Cc1cc2c(cc1Cl)N(C(=O)Nc1ccnc3ccccc13)CC2	4%	/	/	?
Cc1ccc2c(c1)C(=O)C(=O)N2Cc1ccc(F)cc1	-7%	?	?	?
COC(=O)c1sc(=S)sc1C(=O)OC	1%	-22%	45µM*	-30%
O=C(Cc1ccc(Cl)c(Cl)c1)NNC(=S)NCC1CCCO1 (stereo not given)	-3%	-29%	0%	-12%
COCCSc1ccccc1C(=O)Nc1nnc(COC)s1	-1%	27µM*	?	1%
CC(C)(C)c1ccc(S(=O)(=O)c2cnc(SCC(=O)Nc3ccc(F)c(Cl)c3)[nH]c2=O)cc1	28µM*	/	?	?
CCOc1cc(/C=C2\C(=N)N3N=C(S(C)(=O)=O)SC3=NC2=O)ccc1OCCOc1cccc(OC)c1	?	27µM*	?	?
CC(C)C(=O)Nc1ccc2c(C(C(=O)O)N3CCN(c4ncccc4C#N)CC3)c[nH]c2c1 (stereo not given)	/	/	-25%	/
CC(=O)c1ccc(S(=O)(=O)N2CCNCC2)cc1	1%	15µM*	10%	?
Cc1noc(C)c1C(=O)NC1CCCc2c1[nH]c1ccccc21 (stereo not given)	/	/	-35%	/
Cc1oc(/N=C/c2cccc3ccccc23)c(C#N)c1C	-2%	24µM*	?	?
Cc1cc(C)c(CN2CCC3(CC2)Cc2ccccc2CNC3=O)c(C)c1	/	/	3%[6.33 µM]	/
O=C(COC(=O)c1cc2c(F)cccc2s1)NCC1CCCO1 (stereo not given)	/	/	19%	/
CC(=O)Nc1ccc(SCC(=O)Nc2cc(C)on2)cc1	-13%	24µM*	0%	-22%
COc1ccccc1-c1n[nH]c(=S)n1Cc1ccccc1	-9%	-12%	28µM*	?
O=C(O)CCc1ccc(-c2ccc(Cl)cc2)n1Cc1ccco1	-10%	-19%	40µM*	14%
O=C(O)COc1ccc(/C=C/C(=O)c2ccc3ccccc3c2)cc1	-7%	-29%	/	28µM*
Cc1cc(NC(=O)C2CC2)ncc1NC(=O)c1ccccn1	-8%	27µM*	-5%	-8%
Nc1nnc(CC(=O)N/N=C/c2cccc([N+](=O)[O-])c2)s1	-13%	-13%	-3%	-9%
O=c1[nH]c2ccc(Br)cc2c(-c2ccccc2)c1CN1CCCCC1	/	/	22µM*	/
Cc1oc(-c2cccs2)nc1C(=O)N1CCOCC1	/	/	-2%	/
CCC(C(=O)NC1C(=O)N2C(C(=O)O)=C(CSc3nnc(C)s3)CSC12)c1ccccc1 (stereo not given)	-4%	24µM*	-51%	?
SMILES	KAT2A inh	PLK1 PBD block	12-LOX inh	VDR inh
C/C(=N\NC(=S)NC(C)C)c1ccc(Cl)s1	-11%	-22%	45µM*	-24%
O=C(Nc1ccc(F)cc1F)c1cccnc1	-3%	27µM*	0%	-20%
Fc1ccc(/C=N/Nc2ccc(F)cc2)cc1	/	/	2.2µM*	/
N#CC1=C(N)n2c(s/c(=C\c3ccco3)c2=O)=C(C#N)C1c1ccco1 (stereo not given)	-18%	?	13µM*	-2%
O=C(O)c1ccc(COc2ccccc2/C=C2\NC(=O)N(Cc3ccccc3F)C2=O)cc1	-25%	27µM*	?	-13%
N#Cc1c(-c2ccccc2)cc(-c2cccs2)nc1SCCS(=O)(=O)Cc1ccccc1	/	/	-17%	/
CCCCCC(C)NCc1sccc1C (stereo not given)	/	/	0.45µM*	/
COc1cccc(NC(=O)CCC(=O)Nc2cccc(OC)c2)c1	-1%	-6%	-14%	-5%
COc1ccccc1N(CC(=O)NC1CC2CCC1C2)S(=O)(=O)c1ccc(C)cc1 (stereo not given)	-15%	-2%	?	-6%
O=c1c2[nH]c3ccccc3c2ncn1Cc1ccco1	-11%	1%	19%	2%
